In the supplement of paper PMC7057948, “A genome-wide approach for identification and characterisation of metabolite-inducible systems” (Nature Communications, 2020):

test system: KynR/P_H16_RS14030 L-kynurenine biosensor (pEH136); experiment: relative induction of RFP reporter vs primary effector; higher = stronger activation; details: inducer concentration 5 mM; 6 h; Cupriavidus necator H16; minimal medium + 0.4% gluconate
Procedure: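 Orthogonality screen of 21 primary inducers against 21 transcription factor/inducible promoter–mRFP biosensors in C. necator H16 in minimal medium, robotic 96-well format, 5 mM inducer, 30 °C. OD-normalised RFP fluorescence was read 6 h later and expressed as relative induction (%) = 100 × (FL compound − FL uninduced)/(FL primary inducer − FL uninduced); mean of n=4. Cognate pairs (100% by definition) omitted.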

| Structure (SMILES) | relative induction of RFP reporter |
| --- | --- |
| O=C(O)CCO [3-hydroxypropanoate] | -0.395% |
| O=C(O)C(O)C(O)C(=O)O (configuration not stated) [tartrate] | 0.0585% |
| N[C@@H](Cc1ccc(O)cc1)C(=O)O [L-tyrosine] | 0.164% |
| O=C(O)C1CCCCC1 [cyclohexane-1-carboxylate] | 0.977% |
| C=C(CC(=O)O)C(=O)O [itaconate] | -0.472% |
| O=C(O)c1ccccc1 [benzoate] | -0.112% |
| NCCC(=O)O [β-alanine] | -0.589% |
| O=CO [formate] | 0.482% |
| O=C(O)CS(=O)(=O)O [sulfonatoacetate] | 0.55% |
| O=C(O)c1ccc(O)c(O)c1 [3,4-dihydroxybenzoate] | 0.138% |
| N[C@@H](Cc1ccccc1)C(=O)O [L-phenylalanine] | 1.98% |
| O=C(O)c1ccccc1O [salicylate] | -0.248% |
| OC1OC[C@H](O)[C@H](O)[C@H]1O (mixture of isomers) [L-arabinose] | 0.181% |
| C=CC(=O)O [acrylate] | 0.406% |
| O=c1[nH]c(=O)c2nc[nH]c2[nH]1 [xanthine] | 0.0316% |
| O=C(O)C(=O)c1ccccc1 [phenylglyoxylate] | 0.112% |
| CC(=O)C(C)O (configuration not stated) [acetoin] | 0.0145% |
